Records with an inconclusive call do not appear. Active and inactive are the calls of the source. Calls come from the whole dose curve.
assay: qHTS Assay for Lipid Storage Modulators (AID 1519); details: Drosophila S3 cells, BODIPY lipid droplet/cell ratio, laser cytometry; at 25.7 µM (top of the series); cells loaded with oleic acid
Method in brief: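 Cells seeded at 5,000 per well were treated with compounds over a concentration series and loaded with oleic acid (400 uM, as added). Lipid droplet fluorescence (488 nm excitation, 500-530 nm channel) was read by laser-scanning cytometry and normalized to 20 uM Triacsin C.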
% is set by controls: 0 for no effect and ±100 for the full control effect.

Activity change, negative = inhibition, inactive:
CCO[C@H]1O[C@@H]([C@H](COCc2ccccc2)OCc2ccccc2)[C@@H](OCc2ccccc2)[C@H]1O -6.14%
C1CCC(C(C[C@@H]2CCCCN2)C2CCCCC2)CC1 -4.85%
COc1cc(N[C@@H](C)CCCN)c2ncccc2c1 -1.31%
CC(C)(C)NC(=O)[C@@H]1C[C@H]2CCCC[C@@H]2CN1C[C@H](O)[C@H](Cc1ccccc1)NC(=O)[C@@H](CC(N)=O)NC(=O)c1ccc2ccccc2n1 -0.923%
COC(=O)C1=C(C)NC(C)=C(C(=O)OCCN(C)Cc2ccccc2)[C@H]1c1cccc([N+](=O)[O-])c1 0.376%
C[C@@H](CN1c2ccccc2Sc2ccccc21)N(C)C -3.2%
C[C@@H](Cc1cccc(C(F)(F)F)c1)NCCOC(=O)c1ccccc1 -1.81%
C=Cc1c(C)c2cc3nc(cc4[nH]c(cc5nc(cc1[nH]2)C(C)=C5CCC(=O)O)c(CCC(=O)OC)c4C)[C@@]1(C)C3=CC=C(C(=O)OC)[C@H]1C(=O)OC (tested in a mixture with another compound) 1.23%
O=C(OC[C@@H](O)CO)c1ccccc1Nc1ccnc2cc(Cl)ccc12 -2.54%
C=C(C)[C@H]1CC[C@]2(C(=O)O)CC[C@]3(C)[C@@H](CC[C@H]4[C@@]5(C)CC[C@@H](O)C(C)(C)[C@@H]5CC[C@@]43C)[C@H]12 -9.82%
Nc1ncnc2c1ncn2[C@@H]1O[C@H](COP(=O)(O)O)[C@@H](O)[C@@H]1O -0.35%
CO[C@]1(NC(=O)[C@H](C(=O)O)c2ccc(O)cc2)C(=O)N2C(C(=O)O)=C(CSc3nnnn3C)CO[C@H]21 -4%
COc1ccc2c(c1)N(C[C@@H](C)CN(C)C)c1ccccc1S2 -4.01%
CCN(CC)CCOC(=O)[C@@H](c1ccccc1)C1CCCCC1 -5.77%
O[C@@](CCN1CCCCC1)(c1ccccc1)[C@@H]1C[C@H]2C=C[C@@H]1C2 1.83%
O=C1C=CC(=O)c2c1ccc1c2ccc2ccccc21 -0.997%
CCC(=O)[C@@]1(C)[C@H](C)C[C@@H]2[C@@H]3CCC4=CC(=O)C=C[C@@]4(C)[C@H]3[C@H](O)C[C@]21C -1.25%
Nc1ncn([C@H]2O[C@@H](CO)[C@@H](O)[C@@H]2O)c(=O)n1 -7.35%
C[C@@H]1O[C@H](O[C@@H]2[C@H](C)O[C@H](O[C@@H]3[C@H](C)O[C@H](O[C@H]4CC[C@]5(C)[C@@H](CC[C@@H]6[C@H]5C[C@@H](O)[C@]5(C)[C@@H](C7=CC(=O)OC7)CC[C@]65O)C4)C[C@@H]3O)C[C@@H]2O)C[C@H](O)[C@@H]1O 0.916%
CCC(C)(C)C(=O)O[C@@H]1C[C@H](C)C=C2C=C[C@H](C)[C@@H](CC[C@H]3C[C@@H](O)CC(=O)O3)[C@H]21 -9.23%
Cc1onc(-c2c(F)cccc2Cl)c1C(=O)N[C@H]1C(=O)N2[C@H]1SC(C)(C)[C@H]2C(=O)O -2.99%
CCN(CC)[C@@H](C)CN1c2ccccc2Sc2ccccc21 0.633%
COC(=O)[C@@H]1[C@@H]2C[C@H]3c4[nH]c5cc(OC)ccc5c4CCN3C[C@@H]2C[C@H](OC(=O)/C=C\c2cc(OC)c(OC)c(OC)c2)[C@H]1OC -1.81%
CO[C@@H]1CC[C@@]2(C)[C@@H](CC[C@@]3(C)[C@H]2CC=C2[C@H]4CC(C)(C)[C@H](O)[C@@H](OC(C)=O)[C@]4(CO)[C@H](O)C[C@]23C)[C@@]1(C)CO (tested in a mixture with another compound) 0.0322%
CC=C(/C(=C/C)c1ccc(O)cc1)c1ccc(O)cc1 -3.26%
CC1(C)S[C@@H]2[C@H](NC(=O)[C@@H](N)c3ccccc3)C(=O)N2[C@H]1C(=O)O[C@H]1OC(=O)c2ccccc21 -2.68%

— PubChem BioAssay (NCATS)
